Laboratory results from PubChem BioAssay (NCATS).
Active and inactive are the calls of the source. Where a call stands in place of a potency, no number is given. The call rests on the fitted dose curve; in most records, active means well fitted cell-killing curve with a large enough effect; inconclusive means small, poorly fitted or top-dose-only effect; inactive means flat fitted curve, though single readings scatter. Numbered stars: 1 amine (or outer) side, 2 acyl side, 3 side chain; on linkers, the order of the positions; unused ones are H or OH. Bridge positions count the residues as written; N and C are the ends. Square brackets hold non-standard residues; d marks the D form. Peptide text beside a SMILES is read from it. I, II: the chains in the order shown. Actinocin(9to1) = Cc1c2oc3c(C)ccc(C(=O)[*:1])c3nc-2c(C(=O)[*:2])c(N)c1=O; NMeV = CN[C@H](C(=O)O)C(C)C; Sar = CNCC(=O)O

assay: Cell Viability - LYMP1-002 - Assay at 24 hr (AID 993); details: LYMP1-002 lymphoblastoid cells viability; series mostly up to 92.2 µM
Description: NIH Chemical Genomics Center [NCGC]
NIH Molecular Libraries Screening Centers Network [MLSCN]
National Institutes of Environmental Health Sciences [NIEHS]
National Toxicology Program [NTP]
We have developed a 1536-well cell-based assay for quantitative high throughput screening (qHTS) against a number of cell lines to determine in vitro cytotoxicity of small molecules. This particular assay uses a human lymphoblastoid cell line (LYMP1-002) purchased from Coriell Institute for Medical Research.
NCGC Assay Protocol Summary:
The CellTiter-Glo luminescent cell viability assay (Promega) is a homogeneous method to measure the number of viable cells in culture. The end point readout of this assay is based on quantitation of intracellular ATP, an indicator of metabolic activity, using the luciferase reaction. Luciferase catalyzes the oxidation of beetle Luciferin to oxyluciferin and light in the presence of ATP. The luminescent signal is proportional to amount of ATP present.
Using the CellTiter-Glo luminescent cell viability assay, the amount of cellular ATP was measured in the lymphoblastoid cell line with complete culture medium following compound treatment for 24 hours. The assay was performed in opaque white Kalypsys 1536-well plates. In the screen, tetraoctylammonium bromide was used as positive control. Library compounds were measured for their ability to cause acute toxicity in the cell line, as reflected by a decrease in intracellular ATP levels, in a concentration-dependent manner. […] AC50 values were determined from concentration-response data modeled with the standard Hill equation.
qHTS protocol for CellTiter Glo lymphoblastoid cellular assay
[Step] [Parameter] [Value] [Description]
1. Reagent; 5 uL; 2500 lymphoblastoid cells/well
2. Time; 5 hr; 37 C incubation
4. Controls; 23 nL; Tetraoctylammonium bromide 6.4pM to 92 uM
5. Time; 24 hr; 37 C incubation
6. Reagent; 5 uL; CellTiter Glo reagent
7. Time; 30 min; Room Temperature
8. Detection; Luminescence; Viewlux plate reader
Keywords: cell viability, cytotoxicity, lymphoblastoid cell line, luminescence, NTPHTS, NTPHTS_NCGC, NIEHS, DSSTox, MLSMR, MLSCN, NIH Roadmap, qHTS, NCGC
Potency means the concentration at half of the fitted maximal effect.

| SMILES | Potency |
| --- | --- |
| C=CCc1ccc(O)c(OC)c1 | inactive |
| Cc1c2oc3c(C)ccc(C(=O)N[C@@H]4C(=O)N[C@H](C(C)C)C(=O)N5CCC[C@H]5C(=O)N(C)CC(=O)N(C)[C@@H](C(C)C)C(=O)O[C@@H]4C)c3nc-2c(C(=O)N[C@@H]2C(=O)N[C@H](C(C)C)C(=O)N3CCC[C@H]3C(=O)N(C)CC(=O)N(C)[C@@H](C(C)C)C(=O)O[C@@H]2C)c(N)c1=O (I: T[dV]P[Sar][NMeV] / II: T[dV]P[Sar][NMeV]; ester I:1-I:C, II:1-II:C; linker I:N-II:N via Actinocin(9to1)) | 0.0079 µM (active) |
| CC/C(=C(/CC)c1ccc(O)cc1)c1ccc(O)cc1 | inactive |
| C[C@]12CC[C@@H]3c4ccc(O)cc4CC[C@H]3[C@@H]1CC[C@@H]2O | inactive |
| O=C1OC(c2ccc(O)cc2)(c2ccc(O)cc2)c2ccccc21 | inactive |
| COC1=CC(=O)C[C@@H](C)[C@]12Oc1c(Cl)c(OC)cc(OC)c1C2=O | inactive |
| CCCCCCc1ccc(O)cc1O | inactive |
| Nc1ccc(C(=O)O)cc1 | inactive |
| Oc1ccc(O)cc1 | 39.8 µM (active) |
| CN(C)/N=N/c1nc[nH]c1C(N)=O | inactive |
| CC(=O)Oc1ccc(C(c2ccc(OC(C)=O)cc2)c2ccccn2)cc1 | inactive |
| CC(C)(C)CC(C)(C)c1ccc(OCCOCC[N+](C)(C)Cc2ccccc2)cc1 | 50.1 µM (active) |
| Oc1ccc(Cl)cc1Sc1cc(Cl)ccc1O | inactive |
| COc1cccc2c1C(=O)c1c(O)c3c(c(O)c1C2=O)C[C@@](O)(C(C)=O)C[C@@H]3O[C@H]1C[C@H](N)[C@H](O)[C@H](C)O1 | 0.794 µM (active) |
| Oc1c(Cl)cc(Cl)cc1Sc1cc(Cl)cc(Cl)c1O | inactive |
| O=c1ccc2ccccc2o1 | inactive |
| NC(=NCCCCCCN=C(N)/N=C(\N)Nc1ccc(Cl)cc1)/N=C(\N)Nc1ccc(Cl)cc1 | 39.8 µM (active) |
| C=C(CC)C(=O)c1ccc(OCC(=O)O)c(Cl)c1Cl | inactive |
| O=C(O)CCCCC(=O)O | inactive |
| CC(O)C(=O)O (configuration not stated) | inactive |
| COc1cccc2c1C(=O)c1c(O)c3c(c(O)c1C2=O)C[C@@](O)(C(=O)CO)C[C@@H]3O[C@H]1C[C@H](N)[C@H](O)[C@H](C)O1 | 1 µM (active) |
| CC(=O)O[C@]1(C(C)=O)CC[C@H]2[C@@H]3C[C@H](C)C4=CC(=O)CC[C@]4(C)[C@H]3CC[C@@]21C | inactive |
